Results: ChEMBL document CHEMBL1961873, “Compounds: GSK PKIS; Assays: Nanosyn kinase panel” (2012)

Tests used:
[1] = target: Sphingosine kinase 1 (Homo sapiens) (UniProt Q9NYA1); conditions: at 1 µM;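 also: mean SPHK1 inhibition value reported from the GSK PKIS kinase panel screen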
[2] = target: T1, Sphingosine kinase 2 (Homo sapiens) (UniProt Q9NRA0); conditions: at 0.1 µM
T1 sequence (whole entry): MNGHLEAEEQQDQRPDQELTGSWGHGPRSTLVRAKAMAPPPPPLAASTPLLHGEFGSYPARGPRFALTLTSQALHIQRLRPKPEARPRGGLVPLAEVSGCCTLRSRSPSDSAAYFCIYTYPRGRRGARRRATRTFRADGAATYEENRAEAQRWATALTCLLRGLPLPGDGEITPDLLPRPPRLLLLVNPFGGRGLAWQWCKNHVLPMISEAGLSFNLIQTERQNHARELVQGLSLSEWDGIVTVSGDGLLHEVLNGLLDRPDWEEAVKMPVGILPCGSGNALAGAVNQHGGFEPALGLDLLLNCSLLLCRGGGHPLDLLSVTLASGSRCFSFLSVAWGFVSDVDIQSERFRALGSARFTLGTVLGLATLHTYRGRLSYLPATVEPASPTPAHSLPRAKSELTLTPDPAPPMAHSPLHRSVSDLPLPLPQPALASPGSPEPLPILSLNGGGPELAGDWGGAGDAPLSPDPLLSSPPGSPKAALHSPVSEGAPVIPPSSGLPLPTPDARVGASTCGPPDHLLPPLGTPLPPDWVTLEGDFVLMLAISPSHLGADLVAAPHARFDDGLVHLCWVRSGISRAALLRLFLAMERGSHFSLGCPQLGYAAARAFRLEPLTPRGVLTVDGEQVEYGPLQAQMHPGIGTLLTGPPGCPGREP

[3] = target: T1, Sphingosine kinase 2 (Homo sapiens); conditions: at 1 µM
[4] = target: Casein kinase II subunit alpha (Homo sapiens) (UniProt P68400); conditions: at 0.1 µM
Sequence of Casein kinase II subunit alpha (Homo sapiens) (P68400 whole entry, looked up): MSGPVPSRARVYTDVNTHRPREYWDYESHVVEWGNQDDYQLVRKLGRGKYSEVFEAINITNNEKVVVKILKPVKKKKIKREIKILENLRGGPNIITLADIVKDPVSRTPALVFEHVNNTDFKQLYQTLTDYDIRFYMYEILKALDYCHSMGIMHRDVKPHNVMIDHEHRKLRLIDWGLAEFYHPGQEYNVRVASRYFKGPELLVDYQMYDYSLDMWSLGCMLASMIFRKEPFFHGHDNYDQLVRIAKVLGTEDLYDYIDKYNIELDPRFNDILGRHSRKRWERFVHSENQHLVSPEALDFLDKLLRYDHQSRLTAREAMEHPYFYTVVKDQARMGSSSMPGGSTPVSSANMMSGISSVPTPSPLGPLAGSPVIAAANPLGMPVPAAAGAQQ

[5] = target: Casein kinase II subunit alpha (Homo sapiens) (UniProt P68400); conditions: at 1 µM
[6] = target: T2, Inhibitor of nuclear factor kappa-B kinase subunit alpha (Homo sapiens) (UniProt O15111); conditions: at 0.1 µM
T2 sequence (whole entry): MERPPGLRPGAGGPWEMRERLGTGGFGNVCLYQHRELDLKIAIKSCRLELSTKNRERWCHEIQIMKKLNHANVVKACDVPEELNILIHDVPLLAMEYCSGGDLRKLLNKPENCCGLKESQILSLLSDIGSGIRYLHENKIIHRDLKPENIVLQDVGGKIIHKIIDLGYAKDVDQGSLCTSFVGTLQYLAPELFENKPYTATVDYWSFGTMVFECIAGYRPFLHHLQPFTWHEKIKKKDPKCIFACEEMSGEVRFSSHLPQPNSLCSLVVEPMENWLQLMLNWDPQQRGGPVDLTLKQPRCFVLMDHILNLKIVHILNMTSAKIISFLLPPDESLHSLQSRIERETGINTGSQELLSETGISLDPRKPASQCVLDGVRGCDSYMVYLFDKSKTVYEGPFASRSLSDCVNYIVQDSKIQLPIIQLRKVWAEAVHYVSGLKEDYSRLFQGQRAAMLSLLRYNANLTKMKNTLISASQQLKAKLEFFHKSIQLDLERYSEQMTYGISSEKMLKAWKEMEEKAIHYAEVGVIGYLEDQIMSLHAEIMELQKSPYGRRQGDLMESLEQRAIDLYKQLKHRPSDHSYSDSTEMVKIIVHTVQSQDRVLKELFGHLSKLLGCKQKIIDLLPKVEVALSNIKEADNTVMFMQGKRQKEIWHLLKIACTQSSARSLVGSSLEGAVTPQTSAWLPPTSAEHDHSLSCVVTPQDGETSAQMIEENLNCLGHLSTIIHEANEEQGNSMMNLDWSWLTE

[7] = target: T2, Inhibitor of nuclear factor kappa-B kinase subunit alpha (Homo sapiens); conditions: at 1 µM
[8] = target: T3, Inhibitor of nuclear factor kappa-B kinase subunit beta (Homo sapiens) (UniProt O14920); conditions: at 0.1 µM
T3 sequence (whole entry): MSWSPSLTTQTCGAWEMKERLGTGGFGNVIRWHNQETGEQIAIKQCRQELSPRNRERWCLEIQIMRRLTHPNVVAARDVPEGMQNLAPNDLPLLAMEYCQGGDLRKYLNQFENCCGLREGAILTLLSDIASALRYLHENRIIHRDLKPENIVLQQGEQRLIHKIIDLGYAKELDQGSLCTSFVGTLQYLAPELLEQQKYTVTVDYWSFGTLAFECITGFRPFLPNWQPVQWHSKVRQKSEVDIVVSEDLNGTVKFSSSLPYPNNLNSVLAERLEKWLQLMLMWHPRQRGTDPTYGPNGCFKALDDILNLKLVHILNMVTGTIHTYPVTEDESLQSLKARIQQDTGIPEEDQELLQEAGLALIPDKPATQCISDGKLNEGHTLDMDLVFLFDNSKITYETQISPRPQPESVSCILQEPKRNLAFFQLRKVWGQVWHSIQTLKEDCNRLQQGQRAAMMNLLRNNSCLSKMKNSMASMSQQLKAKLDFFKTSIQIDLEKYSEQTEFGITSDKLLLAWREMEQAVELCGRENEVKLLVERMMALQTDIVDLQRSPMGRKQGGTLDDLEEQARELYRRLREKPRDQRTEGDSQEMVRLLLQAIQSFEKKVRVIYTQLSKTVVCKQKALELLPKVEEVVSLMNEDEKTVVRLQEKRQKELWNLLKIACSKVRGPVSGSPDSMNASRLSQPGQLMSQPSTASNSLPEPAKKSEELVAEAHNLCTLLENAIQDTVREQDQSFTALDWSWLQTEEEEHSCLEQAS

[9] = target: T3, Inhibitor of nuclear factor kappa-B kinase subunit beta (Homo sapiens); conditions: at 1 µM
[10] = target: T4, Inhibitor of nuclear factor kappa-B kinase subunit epsilon (Homo sapiens) (UniProt Q14164); conditions: at 0.1 µM
T4 sequence (whole entry): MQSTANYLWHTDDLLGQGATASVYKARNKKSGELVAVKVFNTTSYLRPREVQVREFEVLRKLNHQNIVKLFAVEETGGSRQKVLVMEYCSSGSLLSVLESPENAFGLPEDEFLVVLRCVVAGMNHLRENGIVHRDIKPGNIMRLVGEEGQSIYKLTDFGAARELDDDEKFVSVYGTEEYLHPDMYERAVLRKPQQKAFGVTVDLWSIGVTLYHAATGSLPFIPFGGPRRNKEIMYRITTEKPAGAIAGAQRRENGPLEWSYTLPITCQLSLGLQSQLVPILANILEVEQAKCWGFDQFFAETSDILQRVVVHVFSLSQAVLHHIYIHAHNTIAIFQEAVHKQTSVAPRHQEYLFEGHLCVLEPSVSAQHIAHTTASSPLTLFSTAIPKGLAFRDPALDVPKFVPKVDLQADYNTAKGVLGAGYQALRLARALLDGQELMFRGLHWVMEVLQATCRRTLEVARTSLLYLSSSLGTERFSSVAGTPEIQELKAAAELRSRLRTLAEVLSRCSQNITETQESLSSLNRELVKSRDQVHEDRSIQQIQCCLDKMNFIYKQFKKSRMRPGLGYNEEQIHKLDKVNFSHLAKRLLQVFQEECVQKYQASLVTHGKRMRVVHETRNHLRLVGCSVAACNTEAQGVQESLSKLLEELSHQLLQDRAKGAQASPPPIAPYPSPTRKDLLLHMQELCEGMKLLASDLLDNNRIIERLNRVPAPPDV

[11] = target: T4, Inhibitor of nuclear factor kappa-B kinase subunit epsilon (Homo sapiens); conditions: at 1 µM
[12] = target: T5, Serine/threonine-protein kinase Nek1 (Homo sapiens) (UniProt Q96PY6); conditions: at 0.1 µM
T5 sequence (whole entry): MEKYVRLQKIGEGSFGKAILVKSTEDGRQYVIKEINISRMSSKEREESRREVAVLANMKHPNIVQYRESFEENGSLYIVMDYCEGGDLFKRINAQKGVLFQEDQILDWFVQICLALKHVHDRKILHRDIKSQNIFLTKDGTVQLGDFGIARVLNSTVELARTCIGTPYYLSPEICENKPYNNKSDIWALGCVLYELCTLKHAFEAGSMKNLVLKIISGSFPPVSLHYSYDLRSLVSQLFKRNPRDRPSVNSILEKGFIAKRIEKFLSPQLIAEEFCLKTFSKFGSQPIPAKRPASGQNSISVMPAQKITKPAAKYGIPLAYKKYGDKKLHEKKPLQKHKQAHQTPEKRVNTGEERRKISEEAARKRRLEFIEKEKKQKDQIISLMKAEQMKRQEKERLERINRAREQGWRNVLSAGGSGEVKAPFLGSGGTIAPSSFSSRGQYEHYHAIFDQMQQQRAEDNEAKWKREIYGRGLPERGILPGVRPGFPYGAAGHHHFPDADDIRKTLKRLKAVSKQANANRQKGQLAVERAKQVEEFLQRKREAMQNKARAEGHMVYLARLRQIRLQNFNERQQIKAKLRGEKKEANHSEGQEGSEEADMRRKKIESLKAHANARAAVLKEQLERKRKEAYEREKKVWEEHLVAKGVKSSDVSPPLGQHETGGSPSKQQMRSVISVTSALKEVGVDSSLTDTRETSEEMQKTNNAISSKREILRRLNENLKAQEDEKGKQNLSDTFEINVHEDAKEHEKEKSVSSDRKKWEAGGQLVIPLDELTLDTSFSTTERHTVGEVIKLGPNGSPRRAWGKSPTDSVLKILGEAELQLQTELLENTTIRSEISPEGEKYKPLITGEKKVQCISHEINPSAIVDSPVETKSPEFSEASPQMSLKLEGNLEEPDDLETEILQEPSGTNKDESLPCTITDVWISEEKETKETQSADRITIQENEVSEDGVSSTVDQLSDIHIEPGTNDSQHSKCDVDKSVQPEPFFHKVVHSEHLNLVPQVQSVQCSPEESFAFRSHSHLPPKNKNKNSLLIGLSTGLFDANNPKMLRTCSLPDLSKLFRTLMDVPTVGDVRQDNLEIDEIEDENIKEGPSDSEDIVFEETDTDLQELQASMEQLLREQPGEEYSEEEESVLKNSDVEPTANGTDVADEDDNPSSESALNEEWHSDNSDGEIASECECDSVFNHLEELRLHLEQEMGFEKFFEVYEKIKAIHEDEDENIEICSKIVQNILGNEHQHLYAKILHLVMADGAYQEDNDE

[13] = target: T5, Serine/threonine-protein kinase Nek1 (Homo sapiens); conditions: at 1 µM
[14] = target: T6, Serine/threonine-protein kinase Nek2 (Homo sapiens) (UniProt P51955); conditions: at 0.1 µM
T6 sequence (whole entry): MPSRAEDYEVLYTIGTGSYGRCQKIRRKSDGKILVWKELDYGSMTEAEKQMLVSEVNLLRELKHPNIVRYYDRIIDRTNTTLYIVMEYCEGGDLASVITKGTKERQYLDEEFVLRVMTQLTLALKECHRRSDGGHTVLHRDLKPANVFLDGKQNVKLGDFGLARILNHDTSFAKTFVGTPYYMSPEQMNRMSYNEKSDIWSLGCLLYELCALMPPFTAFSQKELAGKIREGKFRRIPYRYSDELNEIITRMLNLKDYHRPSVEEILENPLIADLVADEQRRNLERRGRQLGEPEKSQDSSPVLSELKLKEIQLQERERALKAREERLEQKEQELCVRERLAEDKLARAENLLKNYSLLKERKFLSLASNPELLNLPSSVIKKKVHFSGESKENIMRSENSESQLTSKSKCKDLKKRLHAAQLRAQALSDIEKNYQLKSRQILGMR

[15] = target: T6, Serine/threonine-protein kinase Nek2 (Homo sapiens); conditions: at 1 µM
[16] = target: Serine/threonine-protein kinase Nek6 (Homo sapiens) (UniProt Q9HC98); conditions: at 0.1 µM
Sequence of Serine/threonine-protein kinase Nek6 (Homo sapiens) (Q9HC98 whole entry): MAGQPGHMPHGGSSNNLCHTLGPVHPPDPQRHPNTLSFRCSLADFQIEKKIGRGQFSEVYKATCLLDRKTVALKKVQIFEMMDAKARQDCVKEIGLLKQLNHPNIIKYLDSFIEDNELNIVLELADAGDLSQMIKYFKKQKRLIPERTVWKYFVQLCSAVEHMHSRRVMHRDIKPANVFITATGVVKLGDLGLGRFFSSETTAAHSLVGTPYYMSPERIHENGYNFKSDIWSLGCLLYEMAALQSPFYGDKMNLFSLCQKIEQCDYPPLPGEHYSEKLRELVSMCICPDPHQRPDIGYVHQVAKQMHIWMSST

[17] = target: Serine/threonine-protein kinase Nek6 (Homo sapiens) (UniProt Q9HC98); conditions: at 1 µM
[18] = target: Serine/threonine-protein kinase Nek7 (Homo sapiens) (UniProt Q8TDX7); conditions: at 0.1 µM
Sequence of Serine/threonine-protein kinase Nek7 (Homo sapiens) (Q8TDX7 whole entry, looked up): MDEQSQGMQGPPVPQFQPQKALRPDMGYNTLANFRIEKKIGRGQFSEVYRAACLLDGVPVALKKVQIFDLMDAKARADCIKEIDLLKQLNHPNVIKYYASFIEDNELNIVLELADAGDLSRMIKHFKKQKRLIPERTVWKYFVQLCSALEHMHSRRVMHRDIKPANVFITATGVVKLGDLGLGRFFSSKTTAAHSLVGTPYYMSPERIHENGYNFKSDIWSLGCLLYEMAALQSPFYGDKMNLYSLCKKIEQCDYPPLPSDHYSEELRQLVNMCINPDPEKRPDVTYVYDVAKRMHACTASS

[19] = target: Serine/threonine-protein kinase Nek7 (Homo sapiens) (UniProt Q8TDX7); conditions: at 1 µM
[20] = target: T7, Serine/threonine-protein kinase Nek9 (Homo sapiens) (UniProt Q8TD19); conditions: at 0.1 µM;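 also: reported value is the mean percent inhibition of NEK9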
T7 sequence (whole entry): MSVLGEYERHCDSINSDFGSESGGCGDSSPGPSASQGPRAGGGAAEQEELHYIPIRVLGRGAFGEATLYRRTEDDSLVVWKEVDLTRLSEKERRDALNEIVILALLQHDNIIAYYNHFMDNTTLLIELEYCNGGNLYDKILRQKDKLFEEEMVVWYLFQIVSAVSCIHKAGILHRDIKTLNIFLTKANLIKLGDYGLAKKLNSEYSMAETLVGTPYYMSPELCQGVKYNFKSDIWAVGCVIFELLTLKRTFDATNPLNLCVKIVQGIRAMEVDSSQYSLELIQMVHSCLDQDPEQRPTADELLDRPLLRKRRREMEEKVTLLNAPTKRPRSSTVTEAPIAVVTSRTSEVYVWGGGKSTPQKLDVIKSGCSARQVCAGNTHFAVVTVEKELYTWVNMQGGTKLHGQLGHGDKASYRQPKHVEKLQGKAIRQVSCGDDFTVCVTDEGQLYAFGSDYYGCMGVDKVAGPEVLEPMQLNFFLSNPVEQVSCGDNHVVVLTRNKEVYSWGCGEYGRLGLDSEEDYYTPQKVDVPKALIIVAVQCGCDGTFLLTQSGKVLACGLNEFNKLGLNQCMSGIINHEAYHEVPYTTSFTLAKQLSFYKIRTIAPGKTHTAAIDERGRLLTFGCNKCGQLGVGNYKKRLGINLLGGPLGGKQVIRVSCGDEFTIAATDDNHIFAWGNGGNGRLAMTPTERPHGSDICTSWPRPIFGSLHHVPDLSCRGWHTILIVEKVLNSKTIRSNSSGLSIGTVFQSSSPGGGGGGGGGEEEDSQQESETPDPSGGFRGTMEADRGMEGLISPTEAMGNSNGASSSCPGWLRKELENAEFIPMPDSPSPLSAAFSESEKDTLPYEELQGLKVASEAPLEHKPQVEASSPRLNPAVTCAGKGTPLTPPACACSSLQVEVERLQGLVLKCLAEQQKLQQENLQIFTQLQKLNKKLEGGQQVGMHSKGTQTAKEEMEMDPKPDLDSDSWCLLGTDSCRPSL

Sequence of Sphingosine kinase 1 (Homo sapiens) (Q9NYA1 whole entry): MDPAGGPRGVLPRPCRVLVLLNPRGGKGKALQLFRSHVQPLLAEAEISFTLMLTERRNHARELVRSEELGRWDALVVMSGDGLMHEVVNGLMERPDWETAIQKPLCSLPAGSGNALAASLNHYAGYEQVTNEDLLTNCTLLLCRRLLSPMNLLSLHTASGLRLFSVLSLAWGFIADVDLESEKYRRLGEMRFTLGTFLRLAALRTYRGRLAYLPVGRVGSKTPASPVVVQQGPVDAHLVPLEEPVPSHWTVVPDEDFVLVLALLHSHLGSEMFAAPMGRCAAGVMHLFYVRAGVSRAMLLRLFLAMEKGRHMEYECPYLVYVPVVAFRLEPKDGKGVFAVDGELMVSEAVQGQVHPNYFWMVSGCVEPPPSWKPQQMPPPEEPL

Structure (SMILES) | inhibition [1] | inhibition [2] | inhibition [3] | inhibition [4] | inhibition [5] | inhibition [6] | inhibition [7] | inhibition [8] | inhibition [9] | inhibition [10] | inhibition [11] | inhibition [12] | inhibition [13] | inhibition [14] | inhibition [15] | inhibition [16] | inhibition [17] | inhibition [18] | inhibition [19] | inhibition [20]
NS(=O)(=O)c1ccc(N/N=C2\C(=O)Nc3ccc(-c4cnco4)cc32)cc1 | 1.01% | 1.12% | -1.25% | 5.69% | 15.2% | 1.42% | 35.1% | 2.62% | 10.4% | 5.68% | 26.5% | 0.9% | -0.1% | 2.64% | 1.79% | 1.55% | 1.55% | 2.6% | 8.73% | 2.34%
O=C1Nc2ccccc2/C1=C/Nc1ccc(-n2cncn2)cc1 | -4.72% | -0.36% | 1.3% | 7.12% | 12.8% | 11.8% | 2.05% | 9.35% | 11.4% | 7.57% | 16.4% | 2.46% | 5.21% | 4.4% | 4.16% | 4.59% | 7.54% | 5.44% | 4.4% | 5.79%
